Values without a mark were called inactive.
Columns and labels:
Test in all cases: log2 ratio of Biotin-Ahx-Ub-VS probe labelling (fragment/DMSO); higher = less target engagement (more negative = stronger competition), active = hit call of the paper (q ≤ 0.05, log2 ratio ≤ -1)
Settings in all cases: compound concentration: 200 uM; treatment time: 3 h
OTUD6B = target: T1, OTUD6B (UniProt Q8N6M0)
T1 sequence (whole entry): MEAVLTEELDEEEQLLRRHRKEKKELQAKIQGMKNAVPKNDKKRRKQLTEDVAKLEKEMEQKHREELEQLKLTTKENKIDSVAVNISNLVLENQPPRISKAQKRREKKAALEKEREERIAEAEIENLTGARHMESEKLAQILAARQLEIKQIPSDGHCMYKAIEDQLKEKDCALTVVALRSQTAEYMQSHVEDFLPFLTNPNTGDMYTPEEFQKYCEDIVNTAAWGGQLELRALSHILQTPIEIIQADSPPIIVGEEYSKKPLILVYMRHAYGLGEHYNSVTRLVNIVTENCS
Outline: (§1)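 HEK293T lysate (495 µg per sample, in Tris/CHAPS/IGEPAL buffer with protease inhibitors) was exposed in triplicate for 3 h to fragment at 200 µM or to vehicle, then to Biotin-Ahx-Ub-VS at 0.5 µM final for 1 h. Labelled DUBs were enriched on NeutrAvidin, digested with LysC and trypsin, and analysed by diaPASEF LC-MS/MS. Spectronaut label-free quantities were normalised to the global median, and values are average log2 ratios of fragment over vehicle from an unpaired t-test. Only proteins with ≥2 unique peptides were used.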

OTUD7B = target: T2, OTUD7B (UniProt Q6GQQ9)
T2 sequence (whole entry): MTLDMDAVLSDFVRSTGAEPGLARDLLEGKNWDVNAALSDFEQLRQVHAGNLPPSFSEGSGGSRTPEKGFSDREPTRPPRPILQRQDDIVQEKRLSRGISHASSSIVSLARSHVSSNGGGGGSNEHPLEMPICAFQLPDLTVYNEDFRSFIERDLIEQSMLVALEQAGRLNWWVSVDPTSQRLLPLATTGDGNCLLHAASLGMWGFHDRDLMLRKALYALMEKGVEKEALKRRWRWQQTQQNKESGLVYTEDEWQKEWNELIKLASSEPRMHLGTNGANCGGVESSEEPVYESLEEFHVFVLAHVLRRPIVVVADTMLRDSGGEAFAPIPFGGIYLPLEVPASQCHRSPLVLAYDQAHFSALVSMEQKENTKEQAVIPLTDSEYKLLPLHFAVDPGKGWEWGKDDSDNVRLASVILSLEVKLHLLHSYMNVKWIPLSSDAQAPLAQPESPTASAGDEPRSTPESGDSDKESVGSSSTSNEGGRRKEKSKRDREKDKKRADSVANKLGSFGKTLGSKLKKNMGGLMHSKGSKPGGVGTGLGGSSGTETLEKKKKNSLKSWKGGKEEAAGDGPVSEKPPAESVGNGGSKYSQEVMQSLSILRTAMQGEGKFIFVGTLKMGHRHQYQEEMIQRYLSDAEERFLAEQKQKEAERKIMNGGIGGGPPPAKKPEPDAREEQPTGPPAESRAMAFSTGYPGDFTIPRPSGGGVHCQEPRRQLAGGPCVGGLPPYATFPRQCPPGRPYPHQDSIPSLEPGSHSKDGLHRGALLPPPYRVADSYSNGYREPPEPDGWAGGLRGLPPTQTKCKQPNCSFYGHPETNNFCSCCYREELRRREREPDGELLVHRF
Outline: as §1

PRPF8 = PRPF8 (UniProt Q6P2Q9)
Outline: as §1

PSMD7 = target: T3, PSMD7 (UniProt P51665)
T3 sequence (whole entry): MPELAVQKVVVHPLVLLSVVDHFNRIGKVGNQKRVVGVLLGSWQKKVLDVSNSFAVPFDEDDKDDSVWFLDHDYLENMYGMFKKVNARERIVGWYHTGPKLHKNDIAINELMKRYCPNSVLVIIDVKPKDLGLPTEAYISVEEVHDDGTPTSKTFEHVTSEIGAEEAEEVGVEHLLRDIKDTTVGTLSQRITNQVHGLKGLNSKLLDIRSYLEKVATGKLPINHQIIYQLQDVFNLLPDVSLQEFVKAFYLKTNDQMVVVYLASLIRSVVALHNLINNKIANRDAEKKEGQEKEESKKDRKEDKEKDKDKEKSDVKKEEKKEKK
Outline: as §1

UCHL1 = UCHL1 (UniProt P09936)
Outline: as §1

UCHL3 = target: T4, UCHL3 (UniProt P15374)
T4 sequence (whole entry): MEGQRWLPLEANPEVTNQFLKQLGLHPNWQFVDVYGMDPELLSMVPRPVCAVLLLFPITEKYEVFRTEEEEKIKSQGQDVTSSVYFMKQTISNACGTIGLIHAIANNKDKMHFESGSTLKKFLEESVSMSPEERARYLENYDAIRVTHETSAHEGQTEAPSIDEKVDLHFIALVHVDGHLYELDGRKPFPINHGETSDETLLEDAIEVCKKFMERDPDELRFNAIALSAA
Outline: as §1

UCHL5 = target: T5, UCHL5 (UniProt Q9Y5K5)
T5 sequence (whole entry): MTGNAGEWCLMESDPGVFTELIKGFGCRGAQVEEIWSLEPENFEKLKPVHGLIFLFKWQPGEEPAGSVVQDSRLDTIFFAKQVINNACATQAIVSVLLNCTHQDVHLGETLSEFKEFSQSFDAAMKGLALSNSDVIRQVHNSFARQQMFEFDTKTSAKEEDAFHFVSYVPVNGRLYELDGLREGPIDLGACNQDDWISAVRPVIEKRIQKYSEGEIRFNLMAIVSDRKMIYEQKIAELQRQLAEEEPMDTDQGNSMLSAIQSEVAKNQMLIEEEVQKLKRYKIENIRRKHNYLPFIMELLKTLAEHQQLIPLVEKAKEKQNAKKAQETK
Outline: as §1

USP10 = USP10 (UniProt Q14694)
Outline: as §1

USP15 = target: T6, USP15 (UniProt Q9Y4E8)
T6 sequence (whole entry): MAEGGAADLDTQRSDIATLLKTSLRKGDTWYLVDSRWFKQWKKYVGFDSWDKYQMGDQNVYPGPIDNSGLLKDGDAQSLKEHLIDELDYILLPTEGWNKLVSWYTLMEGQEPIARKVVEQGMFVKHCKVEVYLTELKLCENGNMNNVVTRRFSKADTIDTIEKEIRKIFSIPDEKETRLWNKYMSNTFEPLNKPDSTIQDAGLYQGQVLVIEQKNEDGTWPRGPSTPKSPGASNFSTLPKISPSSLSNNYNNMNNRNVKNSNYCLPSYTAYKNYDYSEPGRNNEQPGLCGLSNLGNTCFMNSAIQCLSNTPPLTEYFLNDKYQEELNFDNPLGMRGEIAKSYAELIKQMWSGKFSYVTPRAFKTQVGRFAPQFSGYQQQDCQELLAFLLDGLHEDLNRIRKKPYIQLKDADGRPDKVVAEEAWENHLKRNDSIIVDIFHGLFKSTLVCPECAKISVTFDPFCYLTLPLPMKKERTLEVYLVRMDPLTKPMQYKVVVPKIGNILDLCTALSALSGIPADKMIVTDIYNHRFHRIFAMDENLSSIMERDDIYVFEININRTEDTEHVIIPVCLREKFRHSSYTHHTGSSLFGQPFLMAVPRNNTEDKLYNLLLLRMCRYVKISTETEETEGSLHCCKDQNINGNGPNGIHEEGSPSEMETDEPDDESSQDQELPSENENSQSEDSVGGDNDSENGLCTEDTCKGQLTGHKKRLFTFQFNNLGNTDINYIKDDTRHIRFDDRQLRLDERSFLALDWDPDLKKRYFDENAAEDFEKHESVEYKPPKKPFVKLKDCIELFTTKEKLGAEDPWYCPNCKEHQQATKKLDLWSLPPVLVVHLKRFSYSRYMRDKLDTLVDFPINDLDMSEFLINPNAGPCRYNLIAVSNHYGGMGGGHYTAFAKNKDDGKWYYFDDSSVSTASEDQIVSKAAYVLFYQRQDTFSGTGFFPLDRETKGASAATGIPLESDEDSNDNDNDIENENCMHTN
Outline: as §1

USP16 = USP16 (UniProt Q9Y5T5)
Outline: as §1

USP10, sequence (Q14694 whole entry): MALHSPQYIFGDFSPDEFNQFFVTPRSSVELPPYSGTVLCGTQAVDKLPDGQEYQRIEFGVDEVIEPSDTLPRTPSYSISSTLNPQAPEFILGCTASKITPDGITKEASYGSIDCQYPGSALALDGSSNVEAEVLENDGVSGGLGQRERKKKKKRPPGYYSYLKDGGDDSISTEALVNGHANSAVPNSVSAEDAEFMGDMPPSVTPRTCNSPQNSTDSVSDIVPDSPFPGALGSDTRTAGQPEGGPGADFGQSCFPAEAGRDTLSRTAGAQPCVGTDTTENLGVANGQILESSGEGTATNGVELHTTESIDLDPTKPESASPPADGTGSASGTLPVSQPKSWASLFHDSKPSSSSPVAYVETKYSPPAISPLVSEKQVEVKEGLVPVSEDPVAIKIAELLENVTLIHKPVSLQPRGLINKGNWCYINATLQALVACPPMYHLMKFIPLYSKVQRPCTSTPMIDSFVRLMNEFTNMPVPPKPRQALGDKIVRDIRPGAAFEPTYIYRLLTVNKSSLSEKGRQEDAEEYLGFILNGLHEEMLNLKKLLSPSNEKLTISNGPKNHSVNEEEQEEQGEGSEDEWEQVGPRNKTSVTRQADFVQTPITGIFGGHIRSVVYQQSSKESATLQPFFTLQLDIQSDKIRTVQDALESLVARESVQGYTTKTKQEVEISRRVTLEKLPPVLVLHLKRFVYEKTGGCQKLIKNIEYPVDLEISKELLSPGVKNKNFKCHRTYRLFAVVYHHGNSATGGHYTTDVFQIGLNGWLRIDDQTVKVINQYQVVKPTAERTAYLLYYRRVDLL
UCHL1, sequence (P09936 whole entry, looked up): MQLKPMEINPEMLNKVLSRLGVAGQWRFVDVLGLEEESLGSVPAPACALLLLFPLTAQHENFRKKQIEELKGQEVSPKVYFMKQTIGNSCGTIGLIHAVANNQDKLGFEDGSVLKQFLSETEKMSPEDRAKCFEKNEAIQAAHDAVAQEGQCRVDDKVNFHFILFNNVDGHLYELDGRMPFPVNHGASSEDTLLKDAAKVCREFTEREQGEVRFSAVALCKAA
USP16, sequence (Q9Y5T5 whole entry, looked up): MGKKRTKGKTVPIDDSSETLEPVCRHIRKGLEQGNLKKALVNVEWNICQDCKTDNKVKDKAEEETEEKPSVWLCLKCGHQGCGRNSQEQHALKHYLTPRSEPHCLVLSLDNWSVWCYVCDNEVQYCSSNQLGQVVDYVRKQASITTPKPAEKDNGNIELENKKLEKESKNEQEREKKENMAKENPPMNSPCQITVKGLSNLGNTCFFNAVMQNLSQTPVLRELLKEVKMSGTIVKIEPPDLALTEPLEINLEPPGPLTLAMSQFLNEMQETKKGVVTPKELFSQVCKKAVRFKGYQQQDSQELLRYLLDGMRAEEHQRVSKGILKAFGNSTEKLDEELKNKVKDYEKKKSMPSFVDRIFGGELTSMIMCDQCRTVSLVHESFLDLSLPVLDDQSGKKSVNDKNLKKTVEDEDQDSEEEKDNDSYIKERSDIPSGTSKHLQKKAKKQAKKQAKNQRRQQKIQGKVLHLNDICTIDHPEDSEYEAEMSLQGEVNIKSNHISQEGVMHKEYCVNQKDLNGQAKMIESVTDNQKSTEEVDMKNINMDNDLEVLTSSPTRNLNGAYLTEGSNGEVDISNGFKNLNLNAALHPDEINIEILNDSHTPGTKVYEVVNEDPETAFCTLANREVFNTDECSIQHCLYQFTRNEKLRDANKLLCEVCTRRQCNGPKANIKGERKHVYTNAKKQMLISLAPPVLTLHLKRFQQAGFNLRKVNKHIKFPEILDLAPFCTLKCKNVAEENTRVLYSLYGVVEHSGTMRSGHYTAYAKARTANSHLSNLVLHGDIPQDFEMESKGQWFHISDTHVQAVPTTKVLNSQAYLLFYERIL

## O=C(CCl)N1CC2(CCOCC2)C1
OTUD6B
  log2 ratio of Biotin-Ahx-Ub-VS probe labelling: -0.202
OTUD7B
  log2 ratio of Biotin-Ahx-Ub-VS probe labelling: -0.345
PRPF8
  log2 ratio of Biotin-Ahx-Ub-VS probe labelling: -0.426
PSMD7
  log2 ratio of Biotin-Ahx-Ub-VS probe labelling: -0.00344
UCHL1
  log2 ratio of Biotin-Ahx-Ub-VS probe labelling: -1.21 (active)
UCHL3
  log2 ratio of Biotin-Ahx-Ub-VS probe labelling: 0.139
UCHL5
  log2 ratio of Biotin-Ahx-Ub-VS probe labelling: -0.253
USP10
  log2 ratio of Biotin-Ahx-Ub-VS probe labelling: -0.483
USP15
  log2 ratio of Biotin-Ahx-Ub-VS probe labelling: -0.212
USP16
  log2 ratio of Biotin-Ahx-Ub-VS probe labelling: -0.888
